Screens as filed in PubChem BioAssay.
This is a sample that favours compounds with a hit; in the whole collection about 3% have one here.
Tb PYK inh – qHTS of Trypanosoma Brucei Inhibitors; AID 624173, 2012; hit rate 0.12% among 410,000; pyruvate kinase (Trypanosoma brucei), Q57TT1; TbPYK enzyme, Kinase-Glo Plus ATP luminescence, 45 min; Potency, µM (highest dose often 76.8 µM), inactives show at the top dose activity, negative = inhibition, most hits filed as inhibitors; further: nearly all actives have a fitted effect of over 50% in size
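Readout: single end-point luminescence (Kinase-Glo Plus, 10 min). Reaction conditions were TbPYK/substrate plus 130 uM ADP, 45 min at RT, pH 7.2 TEA buffer. No-enzyme wells served as controls, and data were normalized before concentration-response fitting.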
RE007 growth inh – qHTS Assay for Inhibitors of the HIV-1 protein Vpr | S. pombe RE007 Vpr strain, BacTiter-Glo ATP luminescence, 24 h | Potency, µM (highest dose often 92.2 µM), for the others: top-dose activity change, negative = less growth, usual class: inhibitors | hit rate 0.21% among 360,000 | AID 651644, 2012; active means well fitted falling curve with a large enough effect; inconclusive means small, poorly fitted or top-dose-only effect; inactive means no such curve, though single readings can be large or run the other way; further: nearly all actives have a fitted effect of over 50% in size
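Fission yeast RE007 carrying one integrated HIV-1 vpr copy, seeded at OD 0.01 in PMG+AL medium with 23 nL pinned compound. Grown 24 h at 30 degrees; viability read by BacTiter-Glo luminescence after 5 min.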
Sm TGR inh – qHTS Assay for the Inhibitors of Schistosoma Mansoni Peroxiredoxins; Potency, µM (top dose mostly 114 µM), without a hit: at the top dose activity change, negative = inhibition, hits mostly inhibitors; AID 485364, 2010; hit rate 3% among 360,000; Schistosoma mansoni thioredoxin glutathione reductase (TGR), Q962Y6; purified TGR, DTNB reduction, TNB absorbance 405 nm; further: nearly all actives have a fitted effect of over 60% in size
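TGR 20 nM + NADPH 100 uM (dispensed conc.), cpd preinc 15 min RT; start with NADPH (500 uM addition) then DTNB (15 mM addition). Kinetic TNB absorbance, 405 nm filter. Four-parameter Hill fit across titration.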
LmPK inh – qHTS Assay for Inhibitors of Leishmania Mexicana Pyruvate Kinase (LmPK); Q27686; AID 1721, 2009; hit rate 0.37% among 290,000; purified LmPK, Kinase-Glo ATP luminescence, 1 h; Potency, µM (highest dose often 57.5 µM), for inactives: top-dose activity change, negative = inhibition, most hits filed as inhibitors
Target sequence (Q27686 whole entry, looked up): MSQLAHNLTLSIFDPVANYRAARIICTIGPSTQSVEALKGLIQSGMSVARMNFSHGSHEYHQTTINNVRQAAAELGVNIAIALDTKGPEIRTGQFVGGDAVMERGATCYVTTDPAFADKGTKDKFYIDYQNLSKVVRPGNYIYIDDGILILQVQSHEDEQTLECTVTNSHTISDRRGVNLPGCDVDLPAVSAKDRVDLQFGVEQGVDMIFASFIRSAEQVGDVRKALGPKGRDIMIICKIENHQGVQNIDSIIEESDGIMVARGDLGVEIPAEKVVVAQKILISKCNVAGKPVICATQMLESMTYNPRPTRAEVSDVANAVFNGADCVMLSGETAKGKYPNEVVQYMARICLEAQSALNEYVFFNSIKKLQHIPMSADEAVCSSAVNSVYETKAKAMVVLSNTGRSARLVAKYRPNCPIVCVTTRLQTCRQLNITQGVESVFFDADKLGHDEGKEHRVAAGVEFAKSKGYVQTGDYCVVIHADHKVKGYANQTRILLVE
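Kinase-Glo luminescence read after 1 h RT reaction of 0.1 nM LmPK with 0.5 mM PEP and 0.1 mM ADP. Activity scaled between uninhibited and enzyme-free controls.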
The depositor's hits bear a star; u = inconclusive; x = not tested or not shown; [ ] = dose if it differs, or a comment. Unless noted, the call rests on the fitted dose curve; in most records, active means well fitted curve in the direction sought with a large enough effect; inconclusive means small, poorly fitted or top-dose-only effect, or another doubt; inactive means no such curve, though single readings can be large; an effect the other way counts as inactive or inconclusive. On the % scale 0 is the no-effect control and ±100 the full control effect; potency means the concentration at half of the fitted maximal effect.

SMILES	Tb PYK inh	RE007 growth inh	Sm TGR inh	LmPK inh
CCNc1nc2c(c(=O)[nH]c(=O)n2C)n1CC(C)C	-1.7%	2.9%	4.7%	-1.5%
O=C(CN1CCN(Cc2ccccc2F)C1=O)NCc1cccnc1	-5.1%	-18.6%	0.2%	1.1%
COc1cc(CN(C(=O)c2cccs2)C2CCS(=O)(=O)C2)cc(OC)c1OC (stereo not given)	-1.0%	0.4%	7.3%	8.9%
C#CCOCCOCCOCCNc1nc(N2CCN(C(=O)CCCCCCCCCCNC(=O)[C@H]([C@@H](C)CC)n3cc(CCCCN=C(N)N)nn3)CC2)nc(N2CCN(C(=O)CCCCCCCCCCNC(=O)[C@H]([C@@H](C)CC)n3cc(CCCCN=C(N)N)nn3)CC2)n1	x	x	39.8µM*	x
CCn1c(O)c(N=NC(=O)CNC(=O)/C=C/c2ccco2)c2ccccc21	-19.2%	-1.5%	35.5µM*	-1.8%
CC(CN1CCOCC1)C(Cc1ccccc1)(Cc1ccccc1)C(=O)N1CCCC1 (stereo not given)	-12.1%[157 µM]	x	x	x
N#CC(C#N)=C1c2cc(S(N)(=O)=O)ccc2-c2ccc(S(N)(=O)=O)cc21	-6.5%	-24.1%	4.47µM*	2.8%
COc1cc(-c2ccc(-[n+]3nc(-c4ccccc4)nn3-c3ccc([N+](=O)[O-])cc3)c(OC)c2)ccc1-[n+]1nc(-c2ccccc2)nn1-c1ccc([N+](=O)[O-])cc1	-0.2%	x	x	x
Nc1nc(CCl)nc(Nc2ccccc2)n1	1.6%	-9.8%	39.8µM*	-2.2%
CC(NC(=O)C1CCN(C(=O)c2ccc(-n3ccc4ccccc43)s2)CC1)c1ccccc1 (stereo not given)	-2.0%	x	-7.8%	x
Cc1ccc(S(=O)(=O)c2nnn3c2nc(N2CCCC(C)C2)c2cc(Cl)ccc23)cc1C (stereo not given)	-2.0%	x	1.3%	x
COc1ccc(S(=O)(=O)c2cn(C)c3cc(N4CCCCCC4)c(F)cc3c2=O)cc1	-5.0%	x	4.2%	x
O=C(O)Cc1ccc(O)c(O)c1	-21.8%	-1.0%[18.4 µM]	0.891µM*	17.7%
O=C(O)CCc1ccc(-c2ccccc2)n1-c1cccc(C(=O)O)c1	-9.0%	-15.5%	11.2µM*	-3.8%
Cc1ccccc1N1C(=O)/C(=C/c2ccco2)C(=O)NC1=S	x	x	44.7µM*	-7.5%
CCOc1ccc(NC(=O)N2CC=C(c3c[nH]c4ccccc34)CC2)cc1	-0.3%[15.4 µM]	x	-2.7%	x
C/C=C(/C)C(=O)Nc1cccc(C2=NOC3(C2)C[C@@H](C(N)=O)N(C(=O)c2ccc(OC)cc2)C3)c1 (stereo not given in full)	-6.5%	3.9%	2.7%	-0.4%
O=[N+]([O-])c1ccc(Cl)c(-c2ccc(/C=N/c3c(-c4ccco4)nc4ccccn34)o2)c1	-14.1%	-7.3%	-7.1%	-5.3%
Cc1ccc(NC(=O)CN2C(=O)N/C(=C/c3ccc(C)o3)C2=O)cc1	u	13.5%	35.5µM*	6.6%
O=C(O)Cn1cc(/C=C2\C(=O)NC(=O)N(Cc3ccco3)C2=O)c2ccccc21	1.4%	3.0%	5.01µM*	9.4%
CC1CCC2(CC1)NC(=O)N(CC(=O)Nc1sc3c(c1C(N)=O)CCC3)C2=O (stereo not given)	-6.4%	-3.0%	39.8µM*	3.1%
CCOc1ccc2nc(NC(=O)c3cnccn3)sc2c1	-1.7%	-4.4%	0.2%	-22.1%
COc1cc(OC)cc(-c2n[nH]c(=S)n2-c2ccc3c(c2)OCO3)c1	u	-0.5%	-1.2%	5.01µM*
CCCOC(=O)c1cccc(NC(=O)CSc2nnc3cc(C)c4ccccc4n23)c1	1.5%	x	-4.5%	x
Oc1cccc(-c2c3nc(c(-c4cccc(O)c4)c4ccc([nH]4)c(-c4cccc(O)c4)c4nc(c(-c5cccc(O)c5)c5ccc2[nH]5)CC4)C=C3)c1	-24.4%	x	x	x
SMILES	Tb PYK inh	RE007 growth inh	Sm TGR inh	LmPK inh
Cc1sc(NC(=O)c2ccco2)c(C(c2cccnc2)N2CCN(CCO)CC2)c1C (stereo not given)	-2.6%	-17.2%	-24.3%	-0.5%
N[C@@H](Cc1c[nH]c2ccc(O)cc12)C(=O)O	-6.5%	-19.8%	0.0%	x
FC(F)(F)c1ccccc1C1=CC(c2ccccc2)n2ncnc2N1 (stereo not given)	1.8%	-3.9%	x	x
O=C1CC(N2CCN(c3nc4ccccc4s3)CC2)C(=O)N1Cc1cccs1 (stereo not given)	-6.5%	-24.2%	11.2µM*	5.1%
CCOc1ccc(Cl)cc1CNCCCSc1nnnn1C	0.5%	x	1.3%	x
COc1cc(/C=N/N2C(C)CCCC2C)cc(Br)c1O (stereo not given)	1.1%	-11.8%	-7.1%	1.3%
Cc1ccc(S(=O)(=O)N/N=C/c2cc([N+](=O)[O-])ccc2O)cc1[N+](=O)[O-]	3.2%	-16.1%	28.2µM*	0.8%
COc1ccc(C(=O)N2CCC3(CC2)CN(c2ccccc2)C3)cc1	4.1%	x	x	x
COc1cc(/C=C/C(=O)OCC(=O)Nc2ccc([N+](=O)[O-])cc2)ccc1O	-4.2%	-9.0%	-9.5%	3.8%
CCN(CCCNC(=O)c1nn(-c2ccc(OC)cc2)c(=O)c2c1c1ccccc1n2C)c1cccc(C)c1	2.0%	x	9.1%	x
O=C1CN(c2ccccc2F)C(=O)CN1c1ccccc1F	5.9%	-10.7%	3.2%	-11.4%
C[C@@H]1CN([C@H](C)CO)C(=O)CCCn2nncc2CO[C@H]1CN(C)S(=O)(=O)c1ccc(Oc2ccccc2)nc1	-2.7%	12.0%	x	x
O=C(Nc1ccc(F)cc1F)c1ccc(-n2cccn2)c([N+](=O)[O-])c1	-1.8%	0.3%	44.7µM*	-9.4%
CC(=O)Nc1ccc(S(=O)(=O)N2CCc3nc(COc4ccccc4)c4c(c3C2)CO[C@@H](C)C4)cc1	x	x	x	-5.5%[11.5 µM]
NC(=O)C1CCN(C2CC(=O)N(Cc3cccs3)C2=O)CC1 (stereo not given)	-9.5%	u	35.5µM*	2.4%
Cc1[nH]c(=O)[nH]c(=O)c1/C=N/NC(=O)[C@H](C)N	-3.7%	-5.4%	50.1µM*	-20.9%
COc1cccc(S(=O)(=O)NCc2ccc(C(=O)NCc3ccco3)cc2)c1	-12.3%	13.4%	28.2µM*	0.1%
Cc1nc(-c2coc3cc(O)c(C)cc3c2=O)cs1	-9.3%	-25.9%	-12.8%	7.08µM*
COc1ccccc1-c1cnc(C(O)c2c(C)cc(C)cc2C)[nH]1 (stereo not given)	-0.5%	-9.4%	x	x
COc1cc(NC(=S)NC2CC2)c(OC)cc1Cl	-7.1%	11.8%	39.8µM*	2.8%
COC(=O)c1cc(NC(=O)c2c(-c3ccccc3)noc2C)ccc1N1CCOCC1	-6.5%	3.7%	-3.2%	-5.0%
Cc1cccc(N2CCN(C(=O)CN3CCOc4ccccc43)CC2C)c1 (stereo not given)	-2.9%	8.9%	-21.2%	15.7%
CC(=O)N[C@@H](CC(=O)O)C(=O)N[C@@H](CCC(=O)O)C(=O)O	-5.6%	x	x	x
CC(C)CCNC(=O)CCc1nnc(Cc2c[nH]c3ccccc23)o1	-13.8%	-11.5%	12.6µM*	0.9%
CCN1C(=O)[C@H]2[C@@H](c3ccc(-c4cccc(Cl)c4)c(OC)c3)N[C@@](Cc3ccccc3)(C(=O)OC)[C@H]2C1=O	0.2%	1.8%	28.2µM*	x
CCN(CC)C(=O)Cn1c(=O)n(CCCCCC(=O)NCc2ccc(C)cc2)c(=O)c2sccc21	-10.3%	x	-1.4%	x
O=C(CCN1CCOCC1)c1ccc(Br)cc1	-21.7%	31.6µM*	0.0%	-3.0%
